The results in this text go back to PubChem BioAssay AID624415 (National Center for Advancing Translational Sciences (NCATS), 2012).

Hit rate of the full screen: of about 390,000 compounds, about 60 (0.02%) were called active. Rule as the data show it: active = activity change below about -50%; inconclusive = between about -30% and that limit; inactive = weaker than that. The sample as a whole holds a higher share of actives than the screen did.
% is scaled to controls: 0 for no effect and ±100 for the full control effect.

In this experiment the target is Mucolipin-1 (Homo sapiens) (UniProt Q9GZU1). Put plainly: qHTS for Inhibitors of the Human Mucolipin Transient Receptor Potential 1 (TRPML1).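 Also: stimulus is agonist 54-4 at its EC80 concentration.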 As to conditions: TRPML1-inducible cells, Ca2+ dye fluorescence, FDSS; hits give low values; inhibition of EC80 agonist-evoked calcium signal. The essentials: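 TRPML1-DL cells, Tet-induced overnight (~16 h, 37 °C) at 1,500 cells/well, were loaded with Ca8 no-wash dye plus quencher for 45-90 min at room temperature. Compounds were pinned during FDSS kinetic reading; agonist 54-4 at EC80 (4 uM final) then added.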
Sequence of Mucolipin-1 (Homo sapiens) (Q9GZU1 whole entry, looked up): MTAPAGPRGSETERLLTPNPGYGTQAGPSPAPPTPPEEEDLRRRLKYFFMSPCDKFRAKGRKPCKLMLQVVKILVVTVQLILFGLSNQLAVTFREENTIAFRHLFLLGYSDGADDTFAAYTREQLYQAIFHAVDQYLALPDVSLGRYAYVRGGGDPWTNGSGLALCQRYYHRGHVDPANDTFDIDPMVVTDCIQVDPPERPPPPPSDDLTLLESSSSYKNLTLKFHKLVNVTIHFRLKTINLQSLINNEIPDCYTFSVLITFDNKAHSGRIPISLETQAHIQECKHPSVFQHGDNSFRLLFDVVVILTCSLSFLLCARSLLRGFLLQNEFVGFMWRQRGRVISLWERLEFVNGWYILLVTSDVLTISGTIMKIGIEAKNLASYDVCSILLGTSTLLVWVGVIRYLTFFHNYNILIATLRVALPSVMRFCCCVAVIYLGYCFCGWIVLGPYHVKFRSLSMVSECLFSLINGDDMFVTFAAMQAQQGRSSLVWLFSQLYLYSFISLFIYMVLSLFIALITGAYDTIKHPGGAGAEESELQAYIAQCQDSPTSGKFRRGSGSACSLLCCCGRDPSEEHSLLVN
`COc1ccc(C2CC(O)(c3ccccc3)Oc3cc(C)cc(C)c32)cc1` (stereo unspecified): the activity change, negative = inhibition was 9.65% (inactive).
The result for `CC1=C(C(=O)OCc2ccc(C)cc2)C(c2ccccc2Cl)CC(=O)N1` (stereo unspecified) reads 31.3% (inactive); that for `O=C(Nc1ccc2c(c1)OCO2)c1cc(-c2cccc(Cl)c2)on1`, 1.26% (inactive); that for `O=C(NCCS(=O)(=O)N1CCN(c2ccc(F)cc2)CC1)c1ccccc1Br`, -27.6% (inactive).
Take `COc1ccc(N2C(=O)CS(=O)(=O)C23C(=O)N(Cc2ccc(C)cc2)c2ccccc23)cc1Cl` (stereo unspecified): the activity change, negative = inhibition is 40.4% (inactive).
Turning to `Cc1ccc(NC(=O)NC(C)c2c(-n3cccc3)sc(C)c2C)c(C)c1` (stereo unspecified), the activity change, negative = inhibition was 43% (inactive).
On to `Fc1ccccc1Oc1ncnc2c1oc1ccccc12`, for which the activity change, negative = inhibition was -7.01% (inactive).
The result for `Cc1cccc2c1-c1sc(C(=O)Nc3ccc(F)cc3F)cc1CO2` reads 18.7% (inactive); that for `CC(=O)N1CCCc2cc(S(=O)(=O)Nc3ccc(Cl)cc3F)ccc21`, 0.189% (inactive).
For the compound `COC(=O)CC1Oc2ccccc2-n2cc(-c3ccccc3)nc21` (stereo unspecified), the activity change, negative = inhibition is 4.04% (inactive).
For the compound `COc1cc(NC(=O)Cn2nc(-c3ccc(C)c(C)c3)ccc2=O)cc(OC)c1`, the activity change, negative = inhibition is -17.3% (inactive).
`COc1cccc(-c2nnc(SCC(=O)N3CCC(C)CC3)o2)c1`: the activity change, negative = inhibition is 0.454% (inactive).
For the compound `COc1ccc(C(CCN2CCOCC2)c2c(OC)cc(OC)c3c2OC(=O)CC3c2ccc(OC)cc2)cc1` (stereo unspecified), the activity change, negative = inhibition was -3.63% (inactive).
With `Cc1ccc(Cl)cc1NC(=O)CSc1nccn1C`, the activity change, negative = inhibition was 0.294% (inactive).
As to `Cn1c(=O)c2c(nc(SCC(=O)Nc3ccc(F)cc3)n2Cc2ccc(Cl)cc2)n(C)c1=O`, the activity change, negative = inhibition was 3.84% (inactive).
The result for `Cc1nn(C(C)C(=O)NCCc2ccccc2)c(=O)c2c1sc1ccccc12` (stereo unspecified) reads -5.78% (inactive); that for `O=C(CN1CCN(Cc2ccc(Cl)cc2)C1=O)NCc1ccc(F)cc1`, 3.6% (inactive).
As to `CCOC(=O)c1cccc(NS(=O)(=O)c2cc(-c3cnc(C)o3)ccc2OC)c1`, the activity change, negative = inhibition was 21% (inactive).
As for `CCc1ccc(S(=O)(=O)Nc2cc3c(C(=O)OCc4ccccc4)c(C)oc3c3ccccc23)cc1`, the activity change, negative = inhibition was 28.4% (inactive).
Take `COc1cc(OC)c2c(C)cc(=O)oc2c1C(CCN1CCCCC1)c1ccc(N(C)C)cc1` (stereo unspecified): the activity change, negative = inhibition was -6.66% (inactive).
As to `Cc1ccc(Cn2cnc3c(cnn3C(C)(C)C)c2=O)c(F)c1`, the activity change, negative = inhibition was 38.8% (inactive).
The result for `COc1cccc(CNC(=O)c2ccc3c(c2)N(Cc2ccc(C(F)(F)F)cc2)C(=O)c2ccccc2S3)c1OC` reads 37.3% (inactive).
The figure for `O=C1CN(Cc2ccccc2)S(=O)(=O)c2ccccc21` is 2.64% (inactive).
`O=C(CCS(=O)(=O)c1cc(Br)cc2c1N(C(=O)C1CC1)CC2)Nc1ccc(Br)cc1F`: the activity change, negative = inhibition was -10.7% (inactive).
As for `Cc1cc(C)cc(OCC(=O)Nc2c(C(=O)c3ccccc3)oc3ccccc23)c1`, the activity change, negative = inhibition was -3.38% (inactive).
`Cc1ccc(N2CC(c3nnc(Cc4ccccc4Cl)o3)CC2=O)cc1` (stereo unspecified): the activity change, negative = inhibition is -9.51% (inactive).
In the case of `COc1ccc(NC(=O)C2CCCN(S(=O)(=O)c3c(C)[nH]c(=O)[nH]c3=O)C2)c(OC)c1` (stereo unspecified), the activity change, negative = inhibition is -13.7% (inactive).
As for `O=C(CCc1nc(CN2CCN(S(=O)(=O)c3ccc(Cl)cc3)CC2)no1)N1CCCCC1`, the activity change, negative = inhibition was 8.21% (inactive).
For `Cc1ccccc1CNC(=O)CSc1nnc(C)c2c(C)n(-c3ccccc3)nc12`, the activity change, negative = inhibition was 2.86% (inactive).
On to `COc1ccc(C2CC(=O)N(Cc3ccccc3C)c3c2c(C)nn3-c2nc(C)cc(C)n2)c(OC)c1` (stereo unspecified), for which the activity change, negative = inhibition was 35.7% (inactive).
Consider `Cc1ccc(Cl)cc1N(C)C(=O)Cn1nc(Cc2cccnc2)c2ccccc2c1=O`, for which the activity change, negative = inhibition is -7.38% (inactive).
As to `Cc1ccccc1C(=O)Nc1cc(C)c(O)c(-c2nc3ccccc3o2)c1`, the activity change, negative = inhibition is -18.1% (inactive).
Regarding `COc1ccc2ncc3c(-c4ccc(C)c(C)c4)nn(CC(=O)NC4CCCC4)c3c2c1`, the activity change, negative = inhibition was 6.38% (inactive).
`COc1ccc(CNC(=O)c2ccc(NC(=O)N3CC4CCCN4c4ccccc43)cc2)cc1` (stereo unspecified): the activity change, negative = inhibition was 12% (inactive).
For the compound `Cc1cc2c(cc3c(SCc4nc(-c5ccccc5)oc4C)nnc(C)n32)o1`, the activity change, negative = inhibition was 11.7% (inactive).
The figure for `Cc1ccc(Cl)cc1-n1ncc2c(N3CCC(C(N)=O)CC3)ncnc21` is 0.447% (inactive); for `Cc1ccc2ncc(C(=O)Nc3ccc(OC(F)(F)F)cc3)c(=O)n2c1` it is 4.29% (inactive); for `COc1ccc(S(=O)(=O)n2nc(C)c(S(=O)(=O)N3CCCCCC3)c2C)cc1` it is -9.9% (inactive).
As to `Cc1cc(N2CCOCC2)nc2ccc(NC(=S)N3CCN(Cc4ccccc4)CC3)cc12`, the activity change, negative = inhibition is -15.7% (inactive).
In the case of `COc1cc(OC)c2c(c1C(CCN1CCCCC1)c1ccc(N(C)C)cc1)OC(=O)CC2c1ccc(N(C)C)cc1` (stereo unspecified), the activity change, negative = inhibition is -9.58% (inactive).
As for `COc1cccc2cc(-c3nc(Cl)c4c5c(sc4n3)CC(C)CC5)c(=O)oc12` (stereo unspecified), the activity change, negative = inhibition is -7.72% (inactive).
